Assay outcomes deposited in PubChem by several laboratories.
The sample as a whole holds a higher share of hits than the screen did.
AMPAR-TARP mod – modulators of AMPA receptor GluA2-stargazin complexes; O88602+P19491; HEK293 GluA2+stargazin, membrane potential dye (FDSS), glutamate EC50; hits were called plate by plate, in both directions; calls only at 30 µM; 3.5% of 40,000 active; AID 1259245;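 active = any of four per-well response measures lying three or more SD from its plate-wide compound average, in either direction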
GIRK2 activator – GIRK2 channel activators by thallium flux; P48051; 34,000 tested, under 10 active; HEK293 GIRK2/NPY4 cells, thallium flux fluorescence; activation (% efficacy), % for hits at 37.5 µM;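 active = primary screen hit, no activity in plain HEK293 cells, and in GIRK2-only cells above 5% efficacy rising with concentration; inactive = the rest, including fluorescent compounds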;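 also: efficacy is normalized control-subtracted fluorescence 15 s after thallium addition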
Target sequence (P48051 whole entry, looked up): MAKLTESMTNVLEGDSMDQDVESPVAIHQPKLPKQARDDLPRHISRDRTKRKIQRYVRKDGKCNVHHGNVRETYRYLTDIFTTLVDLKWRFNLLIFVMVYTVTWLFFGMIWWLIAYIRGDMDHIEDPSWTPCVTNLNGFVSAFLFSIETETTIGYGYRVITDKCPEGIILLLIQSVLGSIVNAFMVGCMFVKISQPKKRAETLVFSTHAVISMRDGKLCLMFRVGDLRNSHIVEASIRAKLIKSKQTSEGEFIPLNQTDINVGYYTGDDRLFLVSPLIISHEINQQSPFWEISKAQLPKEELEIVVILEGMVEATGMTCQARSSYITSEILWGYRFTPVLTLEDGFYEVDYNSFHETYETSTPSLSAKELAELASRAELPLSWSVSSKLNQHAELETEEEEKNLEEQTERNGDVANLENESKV
Numbers without * were called inactive.

How did CC(=O)Cn1c(=O)c2c(nc3n(-c4cc(C)ccc4C)c(C)cn23)n(C)c1=O do in these assays?
AMPAR-TARP mod: inactive

What do the screens show for `O=C(C(=O)N1CCN(Cc2ccccc2)CC1)c1cn(CC(=O)N2CCOCC2)c2ccccc12`?
AMPAR-TARP mod: inactive

How did O=C(OCN1C(=O)c2ccccc2C1=O)C1CCCCC1 do in these assays?
AMPAR-TARP mod: inactive

Results for COc1cccc2sc(NC(=O)c3cc(C)nn3C)nc12 ?
AMPAR-TARP mod: active; GIRK2 activator: inactive

Results for CN(C)c1cccc(C(=O)Nc2ccc(-n3nnn(CC(N)=O)c3=O)cc2)c1 ?
AMPAR-TARP mod: inactive; GIRK2 activator: inactive

How did COc1ccc2sc(=NC(=O)c3cc(C)no3)n(CCSC)c2c1 do in these assays?
AMPAR-TARP mod: active; GIRK2 activator: inactive

How did COc1ccc(N2CCN(CCn3c(C)c(C)n4c5c(=O)[nH]c(=O)n(C)c5nc34)CC2)cc1 do in these assays?
AMPAR-TARP mod: inactive

How did COc1ccc(Cl)cc1NC(=O)CCn1nc(C)c(Cl)c1C do in these assays?
AMPAR-TARP mod: inactive; GIRK2 activator: inactive

What do the screens show for `CCOC(=O)CCC(=O)Nc1cccc(N2CCCC2=O)c1`?
AMPAR-TARP mod: inactive; GIRK2 activator: inactive

How did COc1ccc(CNC(=O)C(=O)NCC2CCN(Cc3ccco3)CC2)cc1 do in these assays?
AMPAR-TARP mod: active; GIRK2 activator: inactive

What do the screens show for `CCOc1ccc(C(=O)NCC(c2cccc3ccccc23)N(C)C)cc1` (stereo not given)?
AMPAR-TARP mod: inactive

What do the screens show for `COCc1nc2ccccc2n1CC(O)COc1ccc(C(C)C)cc1` (stereo not given)?
AMPAR-TARP mod: active; GIRK2 activator: inactive

What do the screens show for `COc1ccc(C(=O)NCC(c2ccc(F)cc2)N2CCOCC2)cc1` (stereo not given)?
AMPAR-TARP mod: inactive

What do the screens show for `CC(C)(C)n1nc2c(c1-n1cccc1)CN(C(=O)Cn1c(=O)oc3ccccc31)C2`?
AMPAR-TARP mod: inactive; GIRK2 activator: inactive

Results for O=C(NCCc1ccc(F)cc1)Nc1ccc([N+](=O)[O-])cc1 ?
AMPAR-TARP mod: active

How did Cn1c(=O)c2c(SCCN3CCCC3)ccnc2n(C)c1=O do in these assays?
AMPAR-TARP mod: active; GIRK2 activator: inactive

How did Cc1ccc(Nc2cc(C)nc(N3CCN(C(=O)COc4ncccn4)CC3)n2)cc1 do in these assays?
AMPAR-TARP mod: active; GIRK2 activator: inactive

How did CCNC(=O)c1nsc(C(=O)NCc2ccccc2OC)c1N do in these assays?
AMPAR-TARP mod: inactive; GIRK2 activator: inactive

Results for COc1ccccc1-c1cnn2c(N3CCN(CC#N)CC3)cc(C)nc12 ?
AMPAR-TARP mod: inactive; GIRK2 activator: inactive

Results for Cn1ccc(C(=O)N(Cc2cccnc2)c2nc3c(Cl)cccc3s2)n1 ?
AMPAR-TARP mod: inactive; GIRK2 activator: inactive

What do the screens show for `COc1ccc(-c2ccc(=O)n(CCNC(=O)c3ccc(S(=O)(=O)N4CCCCC4)cc3)n2)cc1`?
AMPAR-TARP mod: active

How did CN(C)S(=O)(=O)c1ccc(C(=O)Nc2nnc(-c3ccc(Br)s3)o2)cc1 do in these assays?
AMPAR-TARP mod: inactive; GIRK2 activator: inactive

What do the screens show for `COc1ccc(OC)c2sc(N(CCN(C)C)C(=O)c3cc(C)nn3C)nc12`?
AMPAR-TARP mod: active; GIRK2 activator: inactive

Results for COc1cccc(C(CNC(=O)c2c(F)cccc2Cl)N2CCOCC2)c1 (stereo not given) ?
AMPAR-TARP mod: inactive; GIRK2 activator: inactive

What do the screens show for `COc1ccc(-c2cc(C(F)(F)F)nc(SCC(=O)N3CCCC3)n2)cc1OC`?
AMPAR-TARP mod: inactive

What do the screens show for `COc1ccccc1-c1nnc(NC(=O)c2ccc(C(C)=O)cc2)o1`?
AMPAR-TARP mod: inactive

Results for Cc1cccc(N2C(=O)CC(c3cn(C)c4ccccc34)C2=O)c1 (stereo not given) ?
AMPAR-TARP mod: inactive

How did COc1cc(NC(=O)CSc2nc(=O)n(CCO)c3c2CCC3)cc(OC)c1 do in these assays?
AMPAR-TARP mod: inactive; GIRK2 activator: inactive

Results for CCCOc1cn(-c2ccc(F)cc2)nc1C(=O)N1CCC(C(=O)OCC)CC1 ?
AMPAR-TARP mod: inactive; GIRK2 activator: inactive

Results for N#C/C(=C\N1CCN(Cc2ccccc2)CC1)C(=O)Nc1cccc(Cl)c1 ?
AMPAR-TARP mod: inactive; GIRK2 activator: inactive

How did COc1ccc(OCCCC(=O)Nc2cccc(Br)c2)cc1 do in these assays?
AMPAR-TARP mod: inactive; GIRK2 activator: inactive

How did S=C(c1cccc(Br)c1)N1CCOCC1 do in these assays?
GIRK2 activator: inactive

How did CSc1ccccc1CN1CCC(CNC(=O)C(=O)Nc2ccccc2Cl)CC1 do in these assays?
AMPAR-TARP mod: active; GIRK2 activator: inactive

What do the screens show for `COc1nn(C)cc1C(=O)NCc1n[nH]c(=O)c2ccccc12`?
AMPAR-TARP mod: active; GIRK2 activator: inactive
